Data on 24 compounds can be found in PubChem BioAssay AID1851 (National Center for Advancing Translational Sciences (NCATS), 2009).

Molecules are shown by their SMILES. The whole screen tested about 16,000 compounds, of which about 5,800 (36%) were called active. Roughly 23% stayed inconclusive and do not appear here. The list shows a part of the results. A number with no mark means an inactive call. The call rests on the fitted dose curve; in most records, active means well fitted curve in the direction sought with a large enough effect; inconclusive means small, poorly fitted or top-dose-only effect, or effect the other way; inactive means no such curve, though single readings can be large or run the other way.
On the % scale 0 is the no-effect control and ±100 the full control effect.

Sequence of Cytochrome P450 2C19 (Homo sapiens) (P33261 whole entry, looked up): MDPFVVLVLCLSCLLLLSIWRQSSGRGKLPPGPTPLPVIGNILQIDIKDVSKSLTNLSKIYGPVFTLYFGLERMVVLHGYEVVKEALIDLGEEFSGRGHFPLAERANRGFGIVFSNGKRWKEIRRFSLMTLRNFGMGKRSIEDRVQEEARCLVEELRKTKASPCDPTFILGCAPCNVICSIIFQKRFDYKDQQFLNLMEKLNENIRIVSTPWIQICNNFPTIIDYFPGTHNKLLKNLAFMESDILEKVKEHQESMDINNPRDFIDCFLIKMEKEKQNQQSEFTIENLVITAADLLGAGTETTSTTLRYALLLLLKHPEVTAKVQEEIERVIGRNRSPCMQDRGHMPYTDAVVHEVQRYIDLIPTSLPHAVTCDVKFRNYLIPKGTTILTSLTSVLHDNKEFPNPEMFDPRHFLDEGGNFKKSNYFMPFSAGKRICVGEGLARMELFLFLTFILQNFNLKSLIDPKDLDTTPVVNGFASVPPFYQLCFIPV

The experiment has as its target Cytochrome P450 2C19 (Homo sapiens) (UniProt P33261). In words: Cytochrome panel assay with activity outcomes. The note with it: recombinant CYP, pro-luciferin dealkylation, luminescence, p450-cyp2c19; series mostly up to 57.1 µM.
`COc1cc2c(cc1NC(=O)Nc1ccccc1)oc1ccccc12`: the AC50 is 3.55 µM (active).
As for `CN[C@@H]1[C@H](O[C@@H]2O[C@H](CO)[C@@H](N)[C@H](O)[C@@H]2O)O[C@H]2C[C@@H](N)[C@@H](O[C@H]3[C@@H](O)[C@H](O)[C@H](N)C[C@@H]3N)O[C@H]2[C@H]1O`, the AC50 result is “inactive”.
The same measure, in the same setting: under `Cc1cc(Nc2ccccc2)nc(N)n1` stands “inactive”; under `CCC(C)NS(=O)(=O)c1ccc(NC(=O)CCC2CCCCC2)cc1` (centres undefined), “inactive”; under `COCOc1cc(OC)ccc1C(=O)/C=C\c1ccc2c(c1)OCO2`, 0.1 µM (active).
As for `c1ccc(CSc2ncnc3c2sc2nc(N4CCOCC4)c4c(c23)CCCC4)cc1`, the AC50 was 7.08 µM (active).
On to `CCOC(=O)c1[nH]c2cc3c(cc2c1NC(=O)CN1CCC2(CC1)OCCO2)OCO3`, for which the AC50 result was “inactive”.
On the same count and under the same terms, under `N#Cc1ccccc1-c1ccc2ncnc(N3CCNCC3)c2c1` stands “inactive”; under `Cc1ccc(CNC(=O)Cn2c(=O)oc3ccccc32)o1`, 3.55 µM (active).
For the compound `Cc1ccnc(NS(=O)(=O)c2ccc(N)cc2)n1`, the AC50 result was “inactive”.
On to `CC(=O)COC(=O)CCc1nc2ccccc2[nH]c1=O`, for which the AC50 was 11.2 µM (active).
Same read-out and setting: for `CS(=O)(=O)N1CCC2(CCN(C(c3ccccc3)c3ccccc3)CC2)CC1` the value was “inactive”; for `COc1ccc(Oc2ncc3nc(-c4cn(C)c5ccccc45)c(=O)n(C)c3n2)cc1`, “inactive”.
Consider `CO[C@@H]1/C=C\O[C@]2(C)Oc3c(C)c(O)c4c(O)c(cc(O)c4c3C2=O)NC(=O)/C(C)=C\C=C/[C@H](C)[C@@H](O)[C@H](C)[C@H](O)[C@H](C)[C@H](OC(C)=O)[C@@H]1C`, for which the activity, negative = inhibition is -13.1% [at 11.4 µM].
As for `CCN1C(=O)C(CC(=O)Nc2ccc(OC)cc2)N(Cc2cccnc2)C1=S` (centres undefined), the AC50 was 1.26 µM (active).
For the compound `CN(C)c1ccc(NC(=O)CSc2nc(N)c(C(=O)Nc3ccc(N(C)C)cc3)s2)cc1`, the AC50 is 11.2 µM (active).
On to `N=c1sc2ccccc2n1CCS` (tested in a mixture with another compound), for which the AC50 was 1.58 µM (active).
Consider `COc1ccc(NC(=O)N2CC3(CCN(S(C)(=O)=O)CC3)C2)cc1`, for which the AC50 entry is “inactive”.
Consider `O=C(O)c1c(Br)c(Br)c(Br)c(Br)c1C1c2ccc(O)cc2Oc2cc(O)ccc21`, for which the activity, negative = inhibition is -94.3% [at 11.4 µM].
For `COc1ccc(CNc2ccnc(-c3ccccc3Cl)n2)c(OC)c1`, the AC50 was 1.26 µM (active).
Regarding `CN(C)CCO[C@](C)(c1ccccc1)c1ccccn1`, the AC50 entry was “inactive”.
The same measure, in the same setting: for `O=C(Nc1cccn(Cc2ccc(F)cc2)c1=O)NC1CCCCC1` the value was 10 µM (active).
`CC(=O)OC[C@@H]1O[C@H](C/C=N\O[C@@H](C)CN2CCCCc3nc(C)c(C)cc32)C=C[C@@H]1OC(C)=O`: the activity, negative = inhibition was 34.1% [at 11.4 µM].
Take `N=C(N)c1ccccc1`: the AC50 entry is “inactive”.
